# Sampled rows, rich in hits. Any-hit rate of the full collection: about 9.4%.
# FLuc modulator – qHTS profiling assay for firefly luciferase inhibitor/activator using purifed enzyme and Km concentrations of substrates (counterscreen for miR-21 project); purified FLuc, Km substrates, luminescence inhibition; Potency, µM (highest dose often 57.5 µM), most hits filed as inhibitors; 360,000 tested, 6.9% active; note: nearly all actives have a fitted effect of over 55% in size
# Target sequence (P08659 whole entry, looked up): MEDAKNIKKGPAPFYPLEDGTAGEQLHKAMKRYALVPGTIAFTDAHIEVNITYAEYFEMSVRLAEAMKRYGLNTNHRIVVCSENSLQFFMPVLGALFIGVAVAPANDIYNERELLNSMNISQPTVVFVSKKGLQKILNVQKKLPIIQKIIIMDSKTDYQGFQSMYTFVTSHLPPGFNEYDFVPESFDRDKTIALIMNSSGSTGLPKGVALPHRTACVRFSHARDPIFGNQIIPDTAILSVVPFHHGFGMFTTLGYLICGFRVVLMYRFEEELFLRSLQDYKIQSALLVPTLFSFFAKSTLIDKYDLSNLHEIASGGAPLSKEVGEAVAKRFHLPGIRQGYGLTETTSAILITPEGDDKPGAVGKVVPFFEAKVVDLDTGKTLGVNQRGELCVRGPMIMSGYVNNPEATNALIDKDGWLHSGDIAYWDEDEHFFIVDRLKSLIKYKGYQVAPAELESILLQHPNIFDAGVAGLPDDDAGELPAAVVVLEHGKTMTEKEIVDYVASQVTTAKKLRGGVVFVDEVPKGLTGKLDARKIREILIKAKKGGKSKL
#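 Biochemical qHTS of compounds, final roughly 60 µM downward over six points, against 10 nM purified firefly luciferase using Km concentrations of substrates (10 uM D-luciferin, 10 uM ATP) in Tris acetate pH 7.5 buffer; luminescence output.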
# Rab9 prom act – qHTS Assay for Rab9 Promoter Activators; 320,000 tested, 2.8% active; AID 485297, 2010; Huh7 Rab9 promoter-luciferase reporter, luminescence, 24 h; Potency, µM (titrated, usually from 9.22 µM), actives largely listed as activators; note: nearly all actives have a fitted effect of over 60% in size
#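 Huh7 cells stably carrying a Rab9 promoter-luciferase reporter, 1500 cells per well in OP-MEM I with 10% FBS, treated with compound 24 hours at 37C. Luciferase activity read by luminescence after 10 minutes with Amplite reagent.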
# SMN2 splice up – qHTS Assay for Enhancers of SMN2 Splice Variant Expression. 210,000 tested, 2.8% active. HEK293 SMN2-luciferase splicing reporter, luminescence, 30-36 h. Potency, µM (series often up to 46.1 µM), hits mostly activators. AID 1458, 2008; note: nearly all actives have a fitted effect of over 55% in size
#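 HEK293 cells carry an SMN2 […]–luciferase reporter in which exon 7 inclusion puts luciferase in frame. Cells were plated 10-12 h before compound addition, then incubated 30-36 h at 37C. ONE-Glo luminescence was read; sodium butyrate at 4.5 mM final served as control.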
# ELG1 genotoxic – qHTS screen for small molecules that induce genotoxicity in human embryonic kidney (HEK293T) cells expressing luciferase-tagged ELG1; 330,000 tested, 1.3% active; AID 504466, 2011; Potency, µM (highest dose often 46 µM), most hits filed as activators; HEK293T ELG1-luciferase reporter, luminescence, 16 h; note: nearly all actives have a fitted effect of over 60% in size
#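 ELG1-luciferase HEK293T cells, 2,000/well; compound pinned in; 16 hr, 37 °C, 5% CO2; ONE-Glo, 30 min RT; luminescence on CCD imager.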
# ELG1 repair inh – qHTS screen for small molecules that inhibit ELG1-dependent DNA repair in human embryonic kidney (HEK293T) cells expressing luciferase-tagged ELG1. HEK293T ELG1-luciferase reporter, luminescence, 16 h; DNA damage induced by 5-fluorouridine. Potency, µM (highest dose often 46.1 µM), usual class: inhibitors. 330,000 tested, 2.3% active; note: nearly all actives have a fitted effect of over 55% in size
#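 Reporter activity after DNA damage by 5-fluorouridine is monitored. Compound-treated cells incubate 16 hr at 37 °C, then ONE-Glo is added for 30 min before luminescence reading.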
# NPC1 prom act – qHTS Assay for NPC1 Promoter Activators; Huh7 NPC1 promoter luciferase reporter, 24 h; Potency, µM (top dose mostly 9.22 µM), hits mostly activators; 320,000 tested, 2.4% active; AID 485313, 2010; note: nearly all actives have a fitted effect of over 60% in size
#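 Cells: Huh7 expressing luciferase under the NPC1 promoter, 1500/well. Seeded 2 h, compound added, incubated 24 h at 37 °C. Luciferase reagent, 10 min ambient, then luminescence.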
# A number is an active result; . = inactive; ? = inconclusive; / = no result given; ! = not active in a repeat; [ ] = remark or other dose. Calls come from the whole dose curve; as a rule, active = well fitted curve in the direction sought with a large enough effect; inconclusive = small, poorly fitted or top-dose-only effect, or another doubt; inactive = no such curve, though single readings can be large; an effect the other way counts as inactive or inconclusive.
SMILES,FLuc modulator,Rab9 prom act,SMN2 splice up,ELG1 genotoxic,ELG1 repair inh,NPC1 prom act
Cc1cccc(NC(=O)NCc2ccccn2)c1,?,.,.,.,?,.
CCOc1ccccc1NC(=O)COC(=O)C12CC3CC(CC(O)(C3)C1)C2,11µM,.,/,.,.,.
c1ccc(CNc2ncnc3nc[nH]c23)cc1,.,.,.,.,.,.
CC(C)c1ccc(/C=C/C(=O)N2CCCCCC2)cc1,15.1µM,.,.,?,?,.
CCC1=[N+](CC(=O)c2ccc(C)cc2)CCn2cccc21,.,4µM,?,?,?,.
Cc1cc(C(=O)COC(=O)c2cc(Cl)c(O)c(Cl)c2)c(C)n1C,17µM,.,/,.,?,.
O=C(Nc1ccc(OC(F)(F)F)cc1)c1cc2ccccn2n1,2.69µM,/,/,/,/,/
O=C(O)/C=C/C(=O)Nc1cccnc1,.,.,.,.,.,.
Cc1sc2nc(-c3cccs3)oc(=O)c2c1C,11µM,.,/,.,?,.
O=C(CSc1nc(-c2ccc(F)cc2)cs1)Nc1ccccn1,.,.,.,.,.,.
CCc1ccc(OCC(=O)N/N=C2\CC(=O)c3ccccc32)cc1,12µM,.,.,.,?,.
O=C(Nc1ccc(-c2nc3cc(Cl)ccc3o2)cc1)C1CCCO1 (configuration not stated),1.2µM,0.501µM,2.82µM,18.4µM,?,0.794µM
CCOC(=O)N1CCC(NS(=O)(=O)c2ccc(NC(C)=O)c(Cl)c2)CC1,.,.,/,.,7.3µM,.
Cc1ccccc1NC(=O)c1cnn(-c2ccccc2)c1C,13µM,?,/,.,?,?
O=C(Nc1ccc(NC(=O)C2CCCCC2)nc1)c1cccc(F)c1,.,.,/,.,?,.
Cc1ccc(S(=O)(=O)c2nnn3c2nc(N2CCN(c4ccccc4F)CC2)c2ccccc23)cc1C,.,/,/,/,/,/
COc1ccccc1CNc1cc(-c2ccccc2)nc2nncn12,.,/,.,/,/,/
COc1cc(NC(=O)Cn2ccc3ccccc3c2=O)cc(OC)c1OC,.,/,.,/,/,/
COc1ccccc1Cn1c(CNS(=O)(=O)c2cccc([N+](=O)[O-])c2)nc2cccnc21,.,/,/,/,/,/
COC(=O)c1ccc(COc2ccc(/C=N/O)cc2OC)o1,.,.,/,.,.,.
CC(C)c1ccc(S(=O)(=O)NCc2ccc3c(c2)CCN3C(=O)c2ccccc2)cc1,.,/,/,/,/,/
Cc1ccc(N2CCN(C(=O)c3c(C)oc4nc(C)nc(N5CCCC5)c34)CC2)c(C)c1,.,/,/,/,/,/
Cc1cc(N2CCN(C3CCCC3)CC2)n2ncc(-c3ccccc3)c2n1,?,.,.,?,?,.
Fc1ccc2nc(Nc3ccccc3)sc2c1,7.6µM,2.2µM,16µM,?,?,2.8µM
CC1=NN(c2ccc(C(=O)O)cc2)C(=O)/C1=C\c1ccc(OC(=O)c2cccs2)cc1,23.9µM,.,.,.,.,.
SMILES,FLuc modulator,Rab9 prom act,SMN2 splice up,ELG1 genotoxic,ELG1 repair inh,NPC1 prom act
O=C1c2cccc3cccc(c23)C(=O)N1OS(=O)(=O)c1ccccc1,19µM,.,.,.,?,.
O=C1c2cc(Br)ccc2O[C@@H](c2ccc3c(c2)OCO3)[C@@H]1O,/,/,.,/,/,/
O=C(N/N=C/c1ccc(F)cc1)c1c(O)c2ccccc2[nH]c1=O,.,.,/,.,?,.
CN(C)C(=O)c1cn(-c2ccccc2)nc1-c1cc2ccccc2o1,24µM,.,.,.,.,.
CCCCCCCCCCCCC/C=C/[C@@H](O)[C@H](COP(=O)([O-])OCC[N+](C)(C)C)NC(=O)CCCCCCCCCCCCCCCCC,/,/,.,/,/,/
CCN(c1ccccc1)S(=O)(=O)c1nnc(NC(=O)c2ccccc2)s1,2.4µM,/,/,/,/,/
O=C1C[C@H]2OCC=C3CN4CC[C@@]5(C(=O)O)[C@H](N1)C2[C@H]3C[C@H]45 (some centres not stated),/,/,.[9.22 µM],/,/,/
O=C(Nc1nnc(-c2cccs2)o1)c1ccco1,?,.,.,.,?,.
COc1ccc(N2CC(NC(=O)/C=C\c3ccc4c(c3)OCO4)CC2=O)cc1 (configuration not stated),.,/,/,/,/,/
CCC1CN(C(=O)N2CCC(C(=O)Nc3ccccc3F)CC2)c2ccccc2O1 (configuration not stated),11µM!,.,/,.,.,.
Cc1cccc(N(C)S(=O)(=O)c2nnc(NC(=O)C(C)Oc3ccccc3)s2)c1 (configuration not stated),4.8µM,/,/,/,/,/
Cc1ccc(NC(=O)C2CCCN(c3nnc(C)c4c(C)n(-c5ccccc5)nc34)C2)c(Cl)c1 (configuration not stated),.,/,/,/,/,/
Cc1ccc(C(=O)Nc2ncc(C)s2)o1,11µM,4µM,13µM,?,?,3.2µM
COc1cc(-c2nnc(SCC(=O)N3c4ccccc4Sc4ccccc43)o2)cc(OC)c1OC,.,.,.,.,7.3µM,.
COc1ccc(NC(=O)c2csc3c2CCCCC3)c(OC)c1,?,.,.,.,.,.
CCOc1ccc(N2CC(c3nc4ccccc4n3CCCOc3ccccc3OC)CC2=O)cc1 (configuration not stated),?,/,.,/,/,/
Cc1cccnc1Nc1nc(-c2ccc(O)cc2O)cs1,15.1µM,3.16µM,/,?,?,?
O=C(N/N=C/c1cccnc1)c1cc(-c2ccc(Br)cc2)nc2ccccc12,6.7µM,.,/,.,13µM,.
NS(=O)(=O)c1cccc(NC(=O)c2cccc(-c3ccc(O)cc3)c2)c1,16.9µM,.,/,.,?,.
CC(C)(C)C(=O)OCc1nc(-c2ccc3c(c2)OCCO3)cs1,0.536µM,3.16µM,/,?,?,2.82µM
COc1ccc(-c2cc(C(F)(F)F)n3ncc(-c4ccccc4)c3n2)cc1,.,/,.,/,/,/
CS(=O)(=O)c1ccc2nc(NC(=O)c3cc4ccccc4o3)sc2c1,2.69µM,?,.,.,?,?
Nc1c(Cl)ncnc1NCCc1ccc(O)cc1,.,.,/,.,10µM,.
Fc1ccc(Nc2nc3nonc3nc2Nc2cccc(C(F)(F)F)c2)cc1,.,/,.,/,/,/
Cc1ccc2oc(C(=O)NC3CCS(=O)(=O)C3)c(C)c2c1 (configuration not stated),.,.,/,.,?,.
CCSc1ncc(/C=N/Nc2ccccc2)n1C,19µM,?,14µM,.,?,?
CCN1CCN(Cc2ccc(NC(=O)c3cc(NC(=O)c4cnn(-c5ccccc5)c4N)cc(OC)c3)cc2C(F)(F)F)CC1,16.9µM,.,/,.,.,.

# High-throughput results: PubChem, National Center for Advancing Translational Sciences (NCATS)
